# From PubChem
# Shown are actives, neighbours in structure and some others; about 6% of the full set was active somewhere.
# D1 PAM = Potentiators of Human D1 Dopamine Receptor: qHTS; D(1A) dopamine receptor (Homo sapiens), P21728; HEK293 TREx D1 cells, calcium flux, dopamine EC20 potentiation; potentiation, % at 10 µM; 360,000 compounds, 0.036% hits; in the data active = potentiation above about 30%; also: 0% is about no effect
# DRD3 antagonist = qHTS of D3 Dopamine Receptor Antagonist: qHTS. max response, negative = inhibition, %. D3R cells, DiscoveRx beta-arrestin luminescence, antagonist mode; stronger effect = lower value. 360,000 compounds, 2.5% hits. AID 652054, 2013. D(3) dopamine receptor (Homo sapiens), P35462; in the data active = max response below about -50%; inconclusive = no clear call, values can overlap the other calls; also: % is scaled to controls: 0 for no effect and ±100 for the full control effect
# Target sequence (P35462 whole entry, looked up): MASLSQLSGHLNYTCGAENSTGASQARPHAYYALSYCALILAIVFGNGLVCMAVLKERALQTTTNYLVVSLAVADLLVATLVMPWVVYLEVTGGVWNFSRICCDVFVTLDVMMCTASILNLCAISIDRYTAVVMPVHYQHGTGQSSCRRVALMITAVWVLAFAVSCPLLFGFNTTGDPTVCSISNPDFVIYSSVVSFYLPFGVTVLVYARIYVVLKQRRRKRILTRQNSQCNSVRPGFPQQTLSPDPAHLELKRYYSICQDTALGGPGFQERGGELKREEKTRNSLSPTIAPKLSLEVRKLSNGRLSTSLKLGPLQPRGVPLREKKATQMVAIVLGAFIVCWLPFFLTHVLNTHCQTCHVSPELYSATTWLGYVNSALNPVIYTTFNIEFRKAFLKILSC
#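 Cells plated overnight at 1500 cells/well, then exposed to library compounds with dopamine controls for 90 minutes at 37 degrees C. DiscoveRx reagent added for 30–60 minutes at room temperature; luminescence read, quantitative HTS format.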
# D1 agonist = Allosteric Agonists of the Human D1 Dopamine Receptor: qHTS; activation, % at 2 µM; D(1A) dopamine receptor (Homo sapiens), P21728; 360,000 compounds, 1% hits; HEK293 T-REx D1 cells, calcium flux, agonist mode; AID 504660, 2011; in the data active = activation above about 30%; also: 0% is about no effect
#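 Inducible HEK293 T-REx D1 cells, force-coupled to calcium signalling, were plated at 4000 cells/well with tetracycline and held overnight at 30 C. After no-wash calcium dye loading, compound-evoked calcium rise over 180 s flagged agonists.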
# DRD3 agonist = qHTS of D3 Dopamine Receptor Agonist: qHTS; D(3) dopamine receptor (Homo sapiens), P35462; D3R DiscoveRx beta-arrestin cells, luminescence, 90 min; max activation, %; 410,000 compounds, 0.58% hits; AID 652048, 2013; in the data active = max activation above about 30%; also: 0% is about no effect
#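 Cells at 1500/well, incubated overnight, then treated with pinned compounds (dopamine as control) for 90 min at 37 degrees C. DiscoveRx reagent added for 30 - 60 minutes at room temperature; luminescence read.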
# D1 antag = Antagonist of Human D 1 Dopamine Receptor: qHTS; AID 504652, 2011; activity change, negative = inhibition, % at 10 µM; HEK293 TREx D1 cells, calcium flux, dopamine EC80; stronger effect = lower value; 360,000 compounds, 3.2% hits; in the data active = activity change below about -30%; also: % is scaled to controls: 0 for no effect and ±100 for the full control effect
#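 Tetracycline-induced HEK293 Trex D1 cells, force-coupled to calcium, dye-loaded; compounds added and read 180 s, then EC80 dopamine added and calcium flux tracked kinetically another 180 s.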
# Active calls of the source: *; ? = inconclusive; . = no result given.
SMILES,D1 PAM,DRD3 antagonist,D1 agonist,DRD3 agonist,D1 antag
CCc1ccc(N2C(=O)N(CC(=O)C(C)(C)C)c3ccccc3S2(=O)=O)cc1,-4,.,1,2,-16
COc1cccc(NC(=O)C2CCCN(S(=O)(=O)c3cn(C(C)C)cn3)C2)c1 (centres undefined),1,.,0,-16,-2
CCc1nn(CCCC(=O)N2CCN(c3cc(Cl)ccc3C)CC2)c(=O)c2cc3occc3n12,-1,.,-3,25,22
O=C1CN(C(=O)CSc2nc3ccccc3c(=O)n2Cc2ccc(F)cc2)c2ccccc2N1,-8,-3,10,4,-59*
CCOC(=O)[C@H](CCc1ccccc1)N[C@@H](C)C(=O)N1[C@H](C(=O)O)C[C@@H]2CCC[C@@H]21,.,25,.,17,.
Cc1nc2cc(-c3cccc(F)c3)nn2c(C)c1CCC(=O)NC(C)CCc1ccco1 (centres undefined),.,-22,5,-2,-35*
COc1ccc(NC(=S)N(CCCN2CCC(C)CC2)Cc2cccs2)cc1Cl,-13,-80*,12,-24,-21
COC(=O)c1cc(=O)nc2sc3ccccc3n12,-6,-51*,3,0,4
COc1cc(OC)cc(C(=O)N[C@@H](CCSC)c2nc3ccccc3[nH]2)c1,-2,-56*,0,-7,-19
CNC(=O)NC(=O)C(C)OC(=O)c1c2c(nc3ccccc13)/C(=C/c1cccs1)CC2 (centres undefined),-7,2,9,37*,3
Cc1cccc(N2CCN(S(=O)(=O)c3ccc(-c4cnc(C5CC5)o4)cc3)CC2)c1C,-1,.,3,-4,5
CCCCCCN1C=C/C(=C\C=C(C#N)C#N)c2ccccc21,-2,-30,5,-16,-4
CC(C)NCCCCOc1ccccc1-c1ccccc1,-6,.,20,.,-25
Cc1ccc(CNC(=O)c2nnn(Cc3ccc(F)cc3)c2N)cc1,-4,.,8,-16,-9
COc1ccc(-c2coc3c(C(=O)N4CCN(C)CC4)cccc23)c(C)c1,.,-87*,.,-17,.
O=C(NCc1ccccc1Cl)c1ccc(CS(=O)(=O)c2ccc(Br)cc2)o1,-3,.,46*,-20,3
CCc1cccc(NC(=O)c2cnc(SC)nc2-c2ccccc2)c1,2,.,0,-19,8
CN1CCN(CCC(=O)N2c3ccccc3Sc3ccc(C(F)(F)F)cc32)CC1,-7,-53*,12,-24,-4
CCC(=O)N1c2ccccc2CC1C(=O)NCCc1ccc(SC)cc1 (centres undefined),1,.,0,-23,4
COc1ccccc1S(=O)(=O)Cc1ccc(C(=O)NCc2ccc(C)cc2)o1,-11,-7,1,1,-23
CC1(C)CCN2CCC(C)(C)c3c(O)ccc1c32,-6,-14,207*,0,26
CNS(=O)(=O)c1cc(C(=O)O)ccc1OC,4,5,2,2,23
Cc1cc(F)ccc1NC(=O)C(C(C)C)N1Cc2ccccc2C1=O (centres undefined),6,.,-2,-7,-22
COc1ccc(Cl)cc1NC(=O)CSc1nc(=O)n(Cc2ccco2)c2c1CCC2,1,.,-1,3,.
CCOC(=O)c1cccc(NC(=O)CCn2c(-c3ccc(F)cc3)cc(C(=O)OCC)c2C)c1,-4,.,8,3,-14
SMILES,D1 PAM,DRD3 antagonist,D1 agonist,DRD3 agonist,D1 antag
Cc1cc(C(=O)OCC(=O)NCCC(C)C)c2ccccc2n1,-4,11,10,2,-47*
Cc1ccc(C(=O)CC(=O)c2cccc(F)c2)c(O)c1,-3,-62*,4,-3,5
CCc1ccc(/C=C2/SC(=S)N(CCC(=O)Nc3ccc(C(=O)O)cc3)C2=O)cc1,-3,.,4,.,-18
Cc1oc(-c2cccc(F)c2)nc1CN1CCCN(C(=O)c2ccco2)CC1,4,-62*,2,-17,-1
COc1ccc(/C=N/Nc2snc(SC)c2C#N)cc1OC,-8,0,0,0,16
N[C@H](C(=O)O)[C@@H]1CC(Cl)=NO1,.,.,.,6,.
CCc1ccc(NC(=O)N(Cc2c[nH]c3ccccc23)C2CCCCCC2)cc1,-2,.,20,-4,6
